# Reference: PubChem BioAssay (NCATS)
# Results filed as inconclusive are left out. Where a call stands in place of a potency, no number is given. The source made the active and inactive calls. Calls come from the whole dose curve; as a rule, active = well fitted inhibition curve with a large enough effect; inconclusive = small, poorly fitted or top-dose-only effect; inactive = flat fitted curve, though single readings scatter.
# Tests used:
# [1] = P-glycoprotein substrates identified in KB-8-5-11 adenocarcinoma cell line, qHTS therapeutic library screen (AID 1346987); note: nearly all actives have a fitted effect of over 65% in size; note: potency is the fitted concentration of half-maximal effect
# How it was run: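 In this qHTS, P-gp-rich KB-8-5-11 cells received library compounds across a concentration range. Viability was quantified by luminescence after 72 h at 37 degree C.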
# [2] = Primary qHTS for inhibitors of nuclear receptor binding SET domain protein 2 (NSD2) in an isogenic RCH-ACV NSD2 p.E1099K mutant (9B) (AID 1645876); note: potency is the fitted concentration of half-maximal effect; nearly all actives have a fitted effect of over 70% in size
# [3] = biological target: Glutathione peroxidase 1 (Homo sapiens) (UniProt P07203); experiment: Primary qHTS Assay for Inhibitors of Recombinant Selenoprotein Glutathione Peroxidase 1 (GPX1) (AID 1845191); note: nearly all actives have a fitted effect of over 65% in size
# How it was run: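 NADPH consumption tracked by fluorescence at 340/450 nm between t=0 and t=15 min, room temperature. Final mix: 10 nM GPX1, 100 nM glutathione reductase, 1 mM GSH, 0.5 mM NADPH, 0.5 mM cumene hydroperoxide, 0.01% BSA; 30 min compound–enzyme preincubation.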
# [4] = tested on: Zika virus NS2B-NS3 protease; experiment: Primary screen GU AMC qHTS for Zika virus inhibitors (AID 1347154); note: nearly all actives have a fitted effect of over 70% in size
# How it was run: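 Fluorogenic AMC-substrate cleavage by noncovalent NS2B-NS3 protease complex (25 nM, pH 8.0 Tris buffer with Tween 20) followed for 15 minutes at room temperature (~20% conversion). Percent inhibition from ex340/em450 signal change, fitted by 4-parameter Hill equation.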
# Chain of Glutathione peroxidase 1 (Homo sapiens) (P07203 whole entry, looked up): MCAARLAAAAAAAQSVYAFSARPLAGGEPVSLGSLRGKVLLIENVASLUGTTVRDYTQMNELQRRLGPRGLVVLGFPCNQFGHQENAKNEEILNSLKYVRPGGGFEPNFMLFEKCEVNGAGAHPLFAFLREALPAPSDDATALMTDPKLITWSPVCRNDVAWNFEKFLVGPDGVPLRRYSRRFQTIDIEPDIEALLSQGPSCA
Structure (SMILES),Potency [1],Potency [2],Potency [3],Potency [4]
COc1cc(/C=C\c2ccc(O)cc2)cc(OC)c1,inactive,6.51 µM (active),inactive,
O=C1NC(=O)c2cc(Nc3ccc(F)cc3)c(Nc3ccc(F)cc3)cc21,14.6 µM (active),,inactive,inactive
